# Compound activity: PubChem, National Center for Advancing Translational Sciences (NCATS)
# Compounds with a hit are over-represented: about 3.6% of the library has one in this group of screens.
# FBPA Giardia inh: blocks Giardia fructose-bisphosphate aldolase activity | purified Giardia FBPA | 290,000 tested, 0.71% active | Potency, µM (series often up to 59.6 µM), inactives show at the highest dose activity, negative = inhibition, most hits filed as inhibitors; also: nearly all actives have a fitted effect of over 55% in size
#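 40 nM FBPA preincubated 10 min at RT with compound (up to 57.5 uM final), then substrate plus GAPDH/TPI/NAD/arsenate coupling and diaphorase/resazurin added. Fluorescence read after 20 min at RT, 525/598 nm.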
# AmpC inh detg: AmpC beta-lactamase inhibition with detergent present. P00811. AmpC hydrolysis of nitrocefin, absorbance 480 nm, 0.01% Triton. Potency, µM (doses to about 114 µM), for the others: top-dose activity change, negative = inhibition, usual class: inhibitors. 370,000 tested, 0.041% active. AID 485294;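 also: 0% = no-compound wells and -100% = no-enzyme wells; nearly all actives have a fitted effect of over 25% in size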
# Target sequence (P00811 whole entry, looked up): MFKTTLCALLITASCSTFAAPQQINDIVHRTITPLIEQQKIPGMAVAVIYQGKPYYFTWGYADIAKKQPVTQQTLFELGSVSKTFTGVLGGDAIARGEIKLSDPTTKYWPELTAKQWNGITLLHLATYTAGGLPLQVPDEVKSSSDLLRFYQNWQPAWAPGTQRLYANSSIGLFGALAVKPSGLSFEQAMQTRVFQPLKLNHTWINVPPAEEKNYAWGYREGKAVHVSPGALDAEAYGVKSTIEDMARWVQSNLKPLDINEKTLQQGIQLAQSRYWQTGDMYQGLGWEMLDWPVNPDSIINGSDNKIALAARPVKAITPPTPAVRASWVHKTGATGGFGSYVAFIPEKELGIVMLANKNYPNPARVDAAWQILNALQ
#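 20 mM phosphate pH 7.0 + 0.01% (detergent screen) or 0.0001% Triton X-100; 5.3 nM AmpC reagent; cpd preinc 15 min RT; nitrocefin (800 uM stock) to start; A480 q20 s × 4 min; Activity was normalised to no-enzyme and no-compound control wells.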
# Sm TGR inh: blocks Schistosoma mansoni thioredoxin glutathione reductase | purified TGR, DTNB reduction, TNB absorbance 405 nm | Potency, µM (top dose mostly 114 µM), without a hit: at the highest dose activity change, negative = inhibition, hits mostly inhibitors | Q962Y6 | 360,000 tested, 3% active; also: nearly all actives have a fitted effect of over 60% in size
#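 First, TGR (20 nM dispensed) and NADPH were mixed with compound. Second, a 15 min room-temperature incubation followed. Third, further NADPH and then DTNB were added to start the reaction. Finally, TNB absorbance was monitored kinetically.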
# AmpC no deterg: blocks E. coli AmpC beta-lactamase in detergent-free assay; AmpC nitrocefin hydrolysis, absorbance 480 nm, 0.0001% Triton; Potency, µM (series often up to 57.1 µM), for the others: at the top dose activity change, negative = inhibition, usual class: inhibitors; 330,000 tested, 0.52% active; AID 485341;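 also: plate controls were no compound for no effect and no enzyme for full effect; nearly all actives have a fitted effect of over 20% in size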
#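 20 mM phosphate pH 7.0 + 0.01% (detergent screen) or 0.0001% Triton X-100; 5.3 nM AmpC reagent; cpd preinc 15 min RT; nitrocefin (800 uM stock) to start; A480 q20 s × 4 min; Activity was normalised to no-enzyme and no-compound control wells.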
# * marks the source's active call; other numbers are inactive results; u = inconclusive; x = no result given; [ ] = remark or other dose. Calls follow the shape of the dose curve; as a rule, active = well fitted curve in the direction sought with a large enough effect; inconclusive = small, poorly fitted or top-dose-only effect, or another doubt; inactive = no such curve, though single readings can be large; an effect the other way counts as inactive or inconclusive. Unless noted, % is scaled to controls: 0 for no effect and ±100 for the full control effect; potency is read from the fitted curve at half-maximal effect.
SMILES,FBPA Giardia inh,AmpC inh detg,Sm TGR inh,AmpC no deterg
CCOc1ccc(C2Nc3cccc4cccc(c34)N2)cc1OC,u,-10%,25µM*,-34%
O=C(CC1Sc2ncnn2C1=O)Nc1ccc(Br)cc1 (stereo unspecified),u,-16%,1µM*,-45%
COC(=O)c1sc2ccccc2c1S(=O)(=O)N1CCN(c2ccc(C(C)=O)cc2)CC1,x,19%,-2%,x
CCCCc1ccc(-n2nc3ccc(NC(=O)c4cc5ccccc5o4)cc3n2)cc1,x,13%,4%,x
O=C(CCn1c(=O)oc2ccccc21)N(Cc1ccccc1)c1ccccc1,-1%,7%,-10%,25%
CCOc1ccc(S(=O)(=O)N2CCC(C(=O)NCCc3ccccc3)CC2)cc1,-8%,u,-5%,-6%
Cc1oc2c(c1C(=O)O)C(=O)c1ccccc1C2=O,u,0%,-32%,-21%
Cc1ccc(-n2nc(C)c3c(C)cc(=O)n(CC(=O)Nc4ccc(Br)cc4F)c32)cc1,x,14%,u,x
CC(=O)NNC(=S)Nc1cc(S(=O)(=O)N(C)C)ccc1C,-19%,4%,-22%,4%
CC1CCN(c2c(NCC3CCC(C(=O)Nc4ccccn4)CC3)c(=O)c2=O)CC1 (stereo unspecified),0%,u,-16%,-16%
Cc1ccc(NCCC(=O)c2cccs2)cc1Cl,-1%,-4%,4µM*,-17%
COc1ccc(OC)c(NC(=O)[C@@]2(CC(=O)O)CC(/C=C/c3ccccc3)=NO2)c1,-7%,-2%,u,-35%
COc1cccc(N2C(=O)NC(=O)/C(=C/c3ccc4c(c3)Cc3ccccc3-4)C2=O)c1,-9%,-13%,u,-47%
COc1cc(NC(=O)Cn2cnc3c(SC)nc(N)nc32)cc(OC)c1OC,x,x,x,0%
Cc1cc(NC(c2ccc(Cl)cc2)c2ccc3cccnc3c2O)no1 (stereo unspecified),-21%,0%,13µM*,4.5µM*
O=C(Oc1cc(=O)oc2c1c(=O)n1c3c(cccc23)CC1)c1ccccc1,-25%,1%,10µM*,-10%
c1ccc(OCc2noc(CN3CC[C@@H]4CCCC[C@H]4C3)n2)cc1,0%,-4%,6%[57.1 µM],48%
Cc1cccc2c3c(ccc12)C1=C(C(=O)C3=O)[C@@H](C)CO1,7.1µM*,x,x,x
Cc1ccc(CNC(=O)CSc2c3c(nc4cc(Cl)ccc24)CCCC3)o1,-10%,-10%,8.9µM*,-19%
Cc1ccc(-c2nc(CS(=O)CC(=O)NC3CCCC(C)C3C)c(C)o2)cc1 (stereo unspecified),x,1%,45µM*,142%
CCn1c(C)[n+](CC)c2ccc(S(=O)(=O)N(C)C)cc21,0%,-1%,x,-3%
CC(=O)Nc1ccc(NC(=O)CSc2ccc(-c3ccco3)nn2)cc1,-4%,4%,8.9µM*,-28%
Cc1cccc(-c2nc3c(c(SCC(=O)N4CCOCC4)n2)Cc2c(CO)cnc(C)c2O3)c1,x,5%,22µM*,190%
O=C1NC(=Nc2ccc3ccccc3c2)S/C1=C/c1ccco1,-8%,2%,28µM*,32µM*
Cc1ccc(-n2cc(CNCC3CC(=O)N(C4CC4)C3)c(-c3cccc(C)c3)n2)cc1 (stereo unspecified),1%,-5%,-20%,219%
SMILES,FBPA Giardia inh,AmpC inh detg,Sm TGR inh,AmpC no deterg
S=C(Nc1cccnc1)Nc1cccc2cnccc12,u,u,45µM*,-13%
COCC(=O)NCc1nc2cccnc2n1Cc1ccc(F)cc1,x,4%,0%,x
CCc1nnc(NS(=O)(=O)c2ccc(NC(=S)NC(=O)c3ccc(OC)c(OC)c3)cc2)s1,-3%,0%,40µM*,-19%
COc1ccc(-n2ccn(Cc3ccccc3Cl)c(=O)c2=O)cc1OC,x,21%,4%,x
COc1ccc(OC)c(C2CC(=O)N3CN(c4ccccc4F)CSC3=C2C#N)c1 (stereo unspecified),u,-4%,16µM*,-44%
CN(C)c1ccc(CNc2ccc3c(c2)ncn3C)cc1,-17%,u,35µM*,5%
COC(=O)C(=C/C(C)=C/c1cccnc1)C(=O)OC,-4%,2%,x,-2%
NS(=O)(=O)c1ccc(NS(=O)(=O)c2ccc(NC(=O)c3ccc(-c4ccccc4)cc3)cc2)cc1,-8%,-12%,-23%,11µM*
CCN1CCc2c(sc(NC(=O)c3ccc(S(=O)(=O)N4CCCCCC4)cc3)c2C(=O)NC)C1,x,0%,-12%,157%
CCCc1nc([N+](=O)[O-])c(S(=O)(=O)c2ccccc2)n1CC(C)C,1%,2%,0.89µM*,0%
Cc1cccc(CS(=O)(=O)Cc2ccc(C(=O)O)o2)c1,8%,-1%,25µM*,-46%
COC(=O)c1ccc(CN2C(=O)NC3(CCC(C)CC3)C2=O)cc1 (stereo unspecified),3%,-16%,-5%,-25%
NNC(=O)c1c(O)c2cccc3c2n(c1=O)CCC3,1%,1%,32µM*,-10%
CNC(=S)N(Cc1ccco1)Cc1cc2cc3c(cc2[nH]c1=O)OCCO3,-12%,-8%,14µM*,-30%
Cc1ccc2c(c1)NC(=O)C(CC(=O)Nc1cc(Cl)ccc1C)O2 (stereo unspecified),x,23%,3%,x
O=C(NP(=O)(N1CCOCC1)N1CCOCC1)C1=C(N2CCOCC2)/C(=C\c2ccccc2)CC1,-7%,-14%,3.2µM*,-13%
CC(=O)c1cc(F)c(N2CCN(C(=O)Cc3ccccc3)CC2)cc1C,20%,8%,28µM*,18%
Cc1cc(C)n2nc(S(=O)(=O)N(CC(C)C)CC(C)C)nc2n1,1%,u,2%,10µM*
CCCCS(=O)(=O)N1CN(S(=O)(=O)CCCC)C2NC(=O)NC21 (stereo unspecified),13%,2%,35µM*,11%
Cc1nnc(SCc2ccccc2CSc2nnc(C)s2)s1,-4%,-5%,0%,5%
CCOc1ccccc1C1Nc2ccccc2-c2nnc(SCc3ccccc3)nc2O1 (stereo unspecified),x,12%,2%,x
CC(=O)CCc1oc2ccc([N+](=O)[O-])cc2c1-c1ccc(C)o1,-5%,-7%,20µM*,-3%
Cc1[nH]nc(SCC(=O)NCc2ccccc2)c1[N+](=O)[O-],0%,-4%,-5%,-21%
COC(=O)c1ccccc1S(=O)(=O)N1CCn2cccc2C1C (stereo unspecified),-13%,-6%,u,-43%
NS(=O)(=O)c1ccc(NC(=O)N2c3ccccc3Sc3ccccc32)cc1,14%,-11%,-7%,35µM*
